Laboratory results as given in PMC5540273 (PLoS ONE, 2017).

What was measured:
Conditions in all cases: concentration: 1 μM, replicates: in singlicate; n = 1
MAP3K15 = test system: MAP3K15
MAP3K1 = test system: MAP3K1
MAP3K2 = test system: MAP3K2
MAP3K3 = test system: MAP3K3
MAP3K4 = test system: MAP3K4
MAP4K2 = test system: MAP4K2
MAP4K3 = test system: MAP4K3
MAP4K4 = test system: MAP4K4
MAP4K5 = test system: MAP4K5
MAPKAPK2 = test system: MAPKAPK2
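Also: KINOMEscan kinase panel screen.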

SMILES	%Inh (MAP3K15) [%]	%Inh (MAP3K1) [%]	%Inh (MAP3K2) [%]	%Inh (MAP3K3) [%]	%Inh (MAP3K4) [%]	%Inh (MAP4K2) [%]	%Inh (MAP4K3) [%]	%Inh (MAP4K4) [%]	%Inh (MAP4K5) [%]	%Inh (MAPKAPK2) [%]
O=C(O)C(F)(F)F.O=c1[nH]ccc2nc(N[C@@H]3CCNC3)nc(Nc3ccc4c(c3)S(=O)(=O)CC4)c12 [GSK2181306]	49	28	85	76	34	100	96	92.6	95.6	33
Cc1ccc(Nc2ccnc(Nc3ccc(C)c(F)c3)n2)cc1O.Cl [GW582868]	0	2	0	0	40	0	96.8	5	2	0
Cc1ccc(O)cc1Nc1ccnc2cc(-c3ccc(CN4CCCCC4)o3)ccc12 [GW557777]	7	67	29	7	0	29	0	2	3	0
CN(c1ccc2c(c1)nc(NCc1ccccc1)n2C)c1ccnc(Nc2ccc(CS(C)(=O)=O)cc2)n1.Cl [GW811603]	13	0	0	56	0	0	33	2	0	0
COc1cc(Nc2nccc(N3CCC(NS(=O)(=O)c4ccc(NC(C)=O)cc4)CC3)n2)cc(OC)c1OC [GSK1379825]	0	11	18	0	31	0	40	68	53	0
O=C1NC(=O)C(c2ccccc2Cl)=C1Nc1cccc(Cl)c1 [SB-342409]	0	10	1	3	3	0	5	0	0	37
Cc1cccc(Nc2nc(NCCN)ncc2C(N)=O)c1 [GSK1292139]	0	4	62	31	22	98.4	32	83	26	2
CN(C)CCNS(=O)(=O)c1ccc(-c2ccnc3[nH]ccc23)cc1 [GSK977620]	14	11	49	19	0	11	31	20	8	0
CN(C)CCOc1ccc(-c2cc(-c3ccc(Cl)c(O)c3)c(-c3ccncc3)[nH]2)cc1.Cl.Cl [SB-684387]	50	0	0	0	17	27	0	22	3	12
O=C(Nc1n[nH]c2cc(-c3cccs3)ccc12)C1CC1 [SB-731284]	57	52	34	44	0	9	0	13	0	0
CSc1ccc(NC2=C(c3ccc(Cl)cc3)C(=O)NC2=O)cc1 [SB-317658]	0	0	1	29	37	12	1	16	17	1
CC(C)c1nc(-c2ccc(F)c(NS(=O)(=O)c3c(F)cccc3F)c2)c(-c2ccnc(Nc3ccc(N4CCOCC4)nc3)n2)s1 [GSK1804250]	26	17	13	0	23	8	22	4	58	14
Cc1ccc(-c2ccc3occ(-c4ccc(S(C)=O)cc4)c3c2)nn1 (stereo not drawn)	0	0	0	0	0	0	0	0	0	0
CN1CCN(Cc2ccc(NC(=O)Nc3ccc(N(C)c4ccnc(Nc5ccc(CS(C)(=O)=O)cc5)n4)cc3)cc2)CC1.Cl [GW827654]	100	37	59	61	96	67	95.5	95.8	82	0
Fc1cc(Cl)ccc1Nc1ccnc2cc(-c3ccc(CN4CCSCC4)o3)ccc12 [GW560106]	0	6	0	0	0	0	8	40	50	5
O=C(Nc1n[nH]c2nc(-c3ccccc3)ccc12)C1CC1 [SB-708999]	3	17	6	0	28	0	1	53	12	4
Cn1cc(-c2cnc(N)c3c(-c4ccc5c(c4)CCN5C(=O)Cc4ccccc4)csc23)cn1 [GSK2593074]	35	4	75	64	82	36	97.6	0	98.8	0
Cl.N#CCc1ccc(Nc2nccc(Nc3ccc(Oc4ccccc4)cc3)n2)cc1 [GW639905]	21	11	0	0	10	0	0	99.1	100	0
Cl.Cl.NCC(NC(=O)c1cc(-c2cccnc2)c(-c2ccnc3[nH]ccc23)s1)c1ccccc1 (stereo not drawn) [GSK1323434]	0	7	3	0	0	41	0	82	0	6
CCNc1nccc(-c2c(-c3ccc(F)cc3)ncn2C2CCN(C)CC2)n1	0	0	0	0	0	0	0	0	0	0
COc1ccc(C)c(Nc2ccnc(Nc3ccc(-c4cnc[nH]4)cc3)n2)c1.Cl [GW784041]	0	0	0	28	18	0	6	23	19	0
O=C(Nc1c(F)cccc1F)c1cc(C(=O)c2ccccc2F)c[nH]1 [GSK1326180]	0	0	0	0	42	0	0	19	0	8

SMILES	%Inh (MAP3K15) [%]	%Inh (MAP3K1) [%]	%Inh (MAP3K2) [%]	%Inh (MAP3K3) [%]	%Inh (MAP3K4) [%]	%Inh (MAP4K2) [%]	%Inh (MAP4K3) [%]	%Inh (MAP4K4) [%]	%Inh (MAP4K5) [%]	%Inh (MAPKAPK2) [%]
COc1ccc(C2=C(Nc3cccc(O)c3)C(=O)NC2=O)cc1 [SB-390766]	0	24	0	0	0	0	0	0	0	0
O=C(O)C(F)(F)F.O=c1[nH]ccc2nc(N[C@@H]3CCNC3)nc(Nc3cc(Cl)cc(Cl)c3)c12 [GSK2188764]	26	24	81	78	19	99.9	77	94.1	76	31
Cc1cc(-c2c(-c3ccc(F)cc3)ncn2CCCN2CCOCC2)nc(N)n1 [SB-222517]	0	24	30	0	15	0	5	0	0	0
COc1cccc(-c2nc(-c3ccccc3)[nH]c2-c2ccncc2)c1 [SB-610250]	0	16	9	0	0	0	0	1	0	17
O=C(Nc1n[nH]c2nc(-c3cccc(O)c3)ccc12)C1CC1 [SB-711805]	15	17	14	50	0	9	0	13	0	0
CC(=O)Nc1cn2nc(Oc3cccc(NC(=O)c4cccc(C(F)(F)F)c4)c3)ccc2n1	0	0	0	22	19	0	91.7	36	90	0
CNc1nccc(-c2ccc3c(N)n[nH]c3c2)n1 [GSK2206003]	0	14	0	0	0	54	0	13	0	0
Cl.Cl.NC(CNC(=O)c1cc(Br)c(-c2ccnc3[nH]ccc23)s1)c1ccccc1 (stereo not drawn) [GSK1322949]	16	14	27	15	3	56	20	53	4	0
c1ccc(Oc2ccc(Nc3ccnc4cc(-c5ccc(CN6CCCCC6)o5)ccc34)cc2)nc1 [GW567143]	18	8	0	0	0	0	0	13	81	3
Nc1ncnc2scc(-c3ccc(NC(=O)Cc4cc(F)ccc4F)cc3)c12.O=C(O)C(F)(F)F [SB-731254-M]	24	10	82	63	22	16	54	1	70	35
Cc1ccc(NC(=O)c2ccc(Cl)c(Cl)c2)cc1-c1ccc(C(=O)Nc2ccncc2)cc1 [GSK1398460]	0	8	1	0	45	0	0	1	0	15
COc1cccc(NC(=O)NCCNc2ccnc(Nc3ccc(F)cc3)n2)c1 [GSK1379879]	0	1	0	0	36	0	10	0	0	20
COc1ccc(NC(=O)c2ccoc2)cc1-c1ccc(C(=O)NCC2CC2)cc1 [GW810437]	4	13	9	0	6	10	0	0	7	0
CC(C)(C)c1ccc(C(=O)Nc2cn3cc(-n4ccnc4)ccc3n2)cc1	68	12	17	0	15	30	0	6	0	0
Cc1ccc(O)cc1Nc1ccnc2ccc(C(C)(C)C)cc12 [GW856805]	26	27	32	31	23	43	0	0	4	0
CN(c1ccc(NC(=O)Nc2cccc(Cl)c2)cc1)c1ccnc(N)n1.Cl [GW830707]	0	0	0	23	0	10	0	0	16	0
Cl.O=C(Nc1ccc(Oc2ccc3[nH]c(NC(=O)c4ccco4)nc3c2)cc1)Nc1cc(C(F)(F)F)ccc1F [GW683134]	0	27	7	0	0	0	17	24	32	93
CCn1c(-c2nonc2N)nc2c(-c3ccccc3)ncc(OCCCN)c21.O=C(O)C(F)(F)F.O=C(O)C(F)(F)F [GSK260205]	0	17	98.2	97.7	6	3	0	76	5	13
Nc1cccc(-c2ccc3c(N)n[nH]c3c2)c1 [GSK2193613]	0	100	0	0	4	91.1	1	19	0	0
Cc1cccc(Nc2nc(N[C@H]3CCCC[C@H]3N)ncc2C(N)=O)c1.Cl [GSK986310]	16	17	84	71	0	98.4	31	74	34	19
CN(c1ccc(NC(=O)N2CCN(CCCN3CCOCC3)CC2)cc1)c1ccnc(Nc2ccc(CS(C)(=O)=O)cc2)n1.Cl [GW830899]	0	0	0	8	15	0	18	7	30	0
Nc1ncc(-c2ccc3nccc(-c4ccncc4)c3c2)cc1S(=O)(=O)N1CCCCC1 [GSK1693850]	0	9	0	1	14	16	0	5	6	5

SMILES	%Inh (MAP3K15) [%]	%Inh (MAP3K1) [%]	%Inh (MAP3K2) [%]	%Inh (MAP3K3) [%]	%Inh (MAP3K4) [%]	%Inh (MAP4K2) [%]	%Inh (MAP4K3) [%]	%Inh (MAP4K4) [%]	%Inh (MAP4K5) [%]	%Inh (MAPKAPK2) [%]
Cc1nn2c(=O)cc(N3CCO[C@H](C)C3)nc2n1Cc1cccc(Cl)c1Cl [GSK2373693]	22	66	7	0	4	0	4	17	10	12
Fc1cc(Cl)ccc1Nc1ccnc2cc(-c3ccc(CN4CCOCC4)o3)ccc12 [GW560109]	23	38	0	0	0	0	72	25	11	7
COc1cccc2c(-c3ccncc3)c(-c3ccc(F)cc3)nn12 [GW468513]	0	5	3	0	6	0	0	33	2	13
Cc1cc(-c2ccnc(Nc3cccc(C#N)c3)n2)cc(C)c1O [GSK1440913]	0	22	2	1	18	30	18	76	12	0
CCNC(=O)/C=C/c1n[nH]c2cc(Sc3ccccc3C(=O)NC)ccc12	5	38	20	30	3	30	65	39	24	12
Cc1ccc(NC(=O)c2cccc(N3CCCCC3)c2)cc1-c1ccc(C(=O)NCC2CC2)cc1 [GSK1917008]	11	17	0	0	28	5	80	16	22	18
O=C(Nc1n[nH]c2nc(-c3ccccc3O)ccc12)C1CC1 [SB-711880]	0	0	19	4	0	0	44	58	0	0
Cn1cc(-c2ccc3c(c2)CCN3C(=O)Cc2cc(F)cc(F)c2F)c2c(N)ncnc21 [GSK2634140]	7	10	87	50	80	0	78	0	81	7
COC(=O)Nc1nc2cc(Oc3ccc(NC(=O)Nc4cccc(SC)c4)cc3)ccc2[nH]1.Cl [GW697999]	0	15	1	0	0	0	0	0	0	0
CN(C)c1ncnc2nc[nH]c12 [SKF-31736]	37	11	16	0	0	0	0	0	0	0
CC(C)c1nc(-c2cccc(NS(=O)(=O)c3c(F)cccc3F)c2)c(-c2ccnc(Nc3ccc(N4CCOCC4)nc3)n2)s1.Cl [GSK1723980]	7	13	28	71	28	0	47	0	48	0
COc1cccc(CC(=O)N2CCc3cc(-c4cn(C)c5ncnc(N)c45)ccc32)c1 [GSK2608899]	13	20	82	49	77	38	78	0	84	21
CCOc1nccc(-c2c(-c3ccc(F)cc3)ncn2C2CCNCC2)n1 [SB-249175]	57	42	10	7	11	100	0	31	27	0
COc1cccc(C2=C(Nc3cccc(O)c3)C(=O)NC2=O)c1 [SB-390771]	0	0	12	0	38	8	0	4	0	17
COC(=O)Nc1nc2ccc(Oc3ccc(CC(=O)Nc4cc(C(F)(F)F)ccc4F)cc3)cc2[nH]1 [GW680903]	0	0	0	0	8	0	0	0	0	20
COC(=O)Nc1nc2ccc(Oc3ccc(NC(=O)Nc4cc(C(F)(F)F)ccc4F)cc3)cc2[nH]1.Cl [GW654607]	0	25	0	0	23	1	0	22	11	29
Cc1ccc(NC(=O)c2ccnc(N3CCCCC3)c2)cc1-c1ccc(C(=O)NCC2CC2)cc1 [GW775610]	0	0	0	0	0	0	11	0	26	12
COc1cc(Nc2nccc(N3CCC(NC(=O)Nc4ccc5c(c4)OCO5)C3)n2)cc(OC)c1OC (stereo not drawn) [GSK1379766]	0	8	0	0	29	17	0	0	0	0
Nc1ncc(-c2cn[nH]c2)c2scc(-c3ccc4c(c3)CCN4C(=O)Cc3ccccc3)c12 [GSK2593067]	22	24	91	79	86	87	98.9	27	99.6	0
N#CC1(c2cccc(C(=O)Nc3cccc(Oc4ccc5nc(NC(=O)C6CC6)sc5n4)c3)c2)CC1	0	0	22	0	19	0	58	68	50	0
N#Cc1cnc2cc(-c3cnc(CNCCN4CCOCC4)s3)ccc2c1Nc1ccc(Oc2ccccc2)cc1 [GW664114]	0	19	65	86	99.2	71	98.9	98.1	99.6	14
CC(C)NCC(Cc1ccccc1)NC(=O)c1cc(Br)c(-c2ccnc3[nH]ccc23)s1.Cl.Cl (stereo not drawn) [GSK1383281]	0	0	34	0	0	0	0	27	0	0
